Rab9 promoter act – qHTS Assay for Rab9 Promoter Activators. Huh7 Rab9 promoter-luciferase reporter, luminescence, 24 h. Potency, µM (doses to about 9.22 µM), for the others: at the top dose activation, negative = inhibition, actives largely listed as activators. 320,000 tested, 2.8% active; note: % of control where 0% means no effect; nearly all actives have a fitted effect of over 60% in size
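Stable Rab9-luc Huh7, 1500 cells/well, 2 h settle; cmpd in DMSO, 24 h, 37 °C/5% CO2; luciferase reagent 10 min RT; luminescence.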
p53 reactivation – qHTS assay for re-activators of p53 using a Luc reporter; H1299 p53-A138V BP100-luciferase reporter, luminescence, 24 h; 320,000 tested, 0.063% active; Potency, µM (series often up to 92.2 µM), without a hit: at the top dose activity change, positive = activation, actives largely listed as activators; note: % of control where 0% means no effect; nearly all actives have a fitted effect of over 45% in size
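H1299 (p53-null), stable ts p53-A138V + BP100-Luc; 1000 cells/well, Opti-MEM/10% FBS; cpd 4 pt, 1:5; 24 h, 37 deg C, 5% CO2; detection reagent 10 min RT; luminescence.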
NPC1 prom act – qHTS Assay for NPC1 Promoter Activators. Huh7 NPC1 promoter luciferase reporter, 24 h. 320,000 tested, 2.4% active. Potency, µM (highest dose often 9.22 µM), inactives show at the top dose activation, usual class: activators; note: % of control where 0% means no effect; nearly all actives have a fitted effect of over 60% in size
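Quantitative HTS used a cell-based reporter: Huh7 cells stably bearing the NPC1 promoter upstream of luciferase were treated with compounds for 24 h, and promoter activation was read as luminescence.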
ELG1 genotox – qHTS screen for small molecules that induce genotoxicity in human embryonic kidney (HEK293T) cells expressing luciferase-tagged ELG1; HEK293T ELG1-luciferase reporter, luminescence, 16 h; Potency, µM (titrated, usually from 46 µM), for the others: at the highest dose activity change, positive = activation, most hits filed as activators; 330,000 tested, 1.3% active; note: % of control where 0% means no effect; nearly all actives have a fitted effect of over 60% in size
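Step 1: seed 2,000 HEK293T ELG1-luciferase cells per well. Step 2: add compound or DMSO, incubate 16 hr at 37 °C. Step 3: ONE-Glo, 30 min at room temperature, read luminescence.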
SMN2 splice up – qHTS Assay for Enhancers of SMN2 Splice Variant Expression. HEK293 SMN2-luciferase splicing reporter, luminescence, 30-36 h. Potency, µM (highest dose often 46.1 µM), for inactives: at the highest dose activity change, positive = activation, hits mostly activators. 210,000 tested, 2.8% active. AID 1458, 2008; note: % of control where 0% means no effect; nearly all actives have a fitted effect of over 55% in size
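HEK293 cells carry an SMN2 […]–luciferase reporter in which exon 7 inclusion puts luciferase in frame. Cells were plated 10-12 h before compound addition, then incubated 30-36 h at 37C. ONE-Glo luminescence was read; sodium butyrate at 4.5 mM final served as control.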
FLuc counter – qHTS profiling assay for firefly luciferase inhibitor/activator using purifed enzyme and Km concentrations of substrates (counterscreen for miR-21 project); 360,000 tested, 6.9% active; Luciferin 4-monooxygenase (Photinus pyralis), P08659; purified FLuc, Km substrates, luminescence inhibition; Potency, µM (doses to about 57.5 µM), for inactives: top-dose activity change, negative = inhibition, most hits filed as inhibitors;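 note: plate controls were vehicle for no effect and reference inhibitor for full effect; nearly all actives have a fitted effect of over 55% in size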
Target sequence (P08659 whole entry, looked up): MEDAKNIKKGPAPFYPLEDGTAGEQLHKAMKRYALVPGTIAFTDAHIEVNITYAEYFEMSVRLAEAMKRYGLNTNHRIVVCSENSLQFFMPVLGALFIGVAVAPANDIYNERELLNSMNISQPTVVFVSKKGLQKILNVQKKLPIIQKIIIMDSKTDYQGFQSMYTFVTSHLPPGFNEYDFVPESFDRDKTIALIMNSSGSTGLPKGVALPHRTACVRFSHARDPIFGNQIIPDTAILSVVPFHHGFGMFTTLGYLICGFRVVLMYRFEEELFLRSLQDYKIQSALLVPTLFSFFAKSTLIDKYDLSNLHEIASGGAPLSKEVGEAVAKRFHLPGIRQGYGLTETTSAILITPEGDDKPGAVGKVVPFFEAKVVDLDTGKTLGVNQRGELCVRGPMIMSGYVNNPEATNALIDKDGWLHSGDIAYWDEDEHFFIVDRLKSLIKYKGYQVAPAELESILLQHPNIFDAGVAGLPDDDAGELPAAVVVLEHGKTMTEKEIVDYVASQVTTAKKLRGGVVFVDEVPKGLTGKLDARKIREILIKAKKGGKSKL
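Purified P. pyralis luciferase (10nM final) with 10uM D-luciferin and 10uM ATP (Km levels) in 50mM Tris acetate pH 7.5, 10mM Mg acetate, 0.01% Tween-20, 0.05% BSA; qHTS 6-point titration, ~60 µM downward; luminescence read.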
An asterisk follows results filed as active; ? = inconclusive; . = not tested or not shown; [ ] = dose if it differs, or a comment. A selection: hits, their analogues and other compounds. The true share with any hit is near 7.4%. Calls come from the whole dose curve; as a rule, active = well fitted curve in the direction sought with a large enough effect; inconclusive = small, poorly fitted or top-dose-only effect, or another doubt; inactive = no such curve, though single readings can be large; an effect the other way counts as inactive or inconclusive. Potency is the fitted concentration of half-maximal effect.

SMILES	Rab9 promoter act	p53 reactivation	NPC1 prom act	ELG1 genotox	SMN2 splice up	FLuc counter
Clc1ccc2oc(-c3ccccc3)nc2c1	23.4%	19.1%	-1.5%	?	?	2.39µM*
Cc1cccc(C)c1NC(=O)c1ccc2c(c1)nnn2C1CCCC1	.	.	.	.	.	6.9%
COc1ccc(/C=C/C(=O)Nc2cc(C)nn2-c2nc3ccccc3[nH]2)cc1	?	?	3.98µM*	7.4%	11.2µM*	1.69µM*
O=C(CCN1CCN(Cc2ccccc2)CC1)Nc1cccc(Br)c1	-8.1%[1.84 µM]	0.8%	1.7%	-9.9%	.	-1.6%
CCN(c1ccccc1)S(=O)(=O)c1ccc(NC(=O)c2cc(=O)c3cc(C)c(C)cc3o2)cc1	.	.	.	.	2.5%	-0.1%
Cc1cc(C(=O)Nc2cccc3ccccc23)c(C)o1	-4.2%	11.6%	-6.4%	3.3%	.	-16.3%
COc1ccc(C(=O)N/N=C/c2ccccn2)cc1OC	8.9%	-0.6%	-0.8%	-1.1%	.	-6.4%
CSc1ccc(CNC(=O)Cn2nc(C)c3c(C)n(-c4ccc(C)cc4)nc3c2=O)cc1	-10.6%	-3.7%	-11.1%	4.0%[9.26 µM]	.	1.1%
CCc1ccc2[nH]c(C(=O)Nc3ccc(Br)c(C)n3)cc2c1	1.41µM*	?	2.24µM*	?	.	?
CC1CCCC(C)N1C(=O)Cn1nnc(-c2ccc([N+](=O)[O-])cc2)n1 (centres undefined)	1.3%	-25.7%	-3.1%	-8.4%	.	1.5%
Cc1nn2c(-c3cccnc3)ccnc2c1-c1ccccc1	28.8%	18.4%	22.5%	4.2%	17.5%	10.7µM*
COc1cc(C(=O)NCC(c2ccccc2)N(C)C)ccc1OCc1c(C)noc1C (centres undefined)	-0.4%	-2.8%	0.5%	9.9%	.	1.9%
Cc1c(-c2ccc(O)cc2)nc2nc(-c3ccccc3)c(-c3ccccc3)nn12	-1.0%	1.3%	-4.2%	1.7%	.	2.9%
CCN(CCn1cccn1)C(=O)CCc1nnc(-c2ccc3c(c2)OCO3)o1	7.4%	1.7%	-0.1%	7.9%	.	-18.1%
N#Cc1cccc(NC(=O)N2CC[C@@]3(CCCN(C(=O)c4csnn4)C3)C2)c1	.	.	.	.	1.7%	.
CCN(CC)CC(C)(C)COC(=O)c1oc2ccccc2c1C	-1.6%	6.5%	0.7%	3.5%	.	-15.6%
O=C(O)c1ccc(N=Nc2c(O)[nH]c3ccc(Br)cc23)cc1	?	?	1.26µM*	18.3µM*	.	10.7µM*
O=C(COC(=O)C1COc2ccccc2O1)Nc1ccccc1OC(F)F (centres undefined)	.	-0.2%	.	-0.7%	.	.
Cn1c(-c2ccc(F)cc2)cnc1SCC(=O)N1CCCc2ccccc21	-6.2%	-2.3%	-0.6%	0.5%	-10.5%	?
CCc1ccc(NC(=O)c2cc(-c3ccco3)on2)cc1	2.3%	?	3.4%	12.4%	11.5%	2.39µM*
COP(=O)(OC)OC(c1ccc(Cl)cc1)P(=O)(OC)OC (centres undefined)	.	.	.	.	-12.0%	.
N#C/C(=N\Nc1ccc(Cl)cc1)C(=N)N1CCCCCC1	0.316µM*	7.9%	0.398µM*	1.83µM*	3.55µM*	0.953µM*
Cc1ccc(CNC(=O)Nc2ccc(Cl)cc2)cc1	3.98µM*	26.5%	?	?	.	-8.2%
Cc1ccc(/C=N/NC(=O)c2ccncc2)o1	-8.0%	-8.0%	0.8%	-0.3%	-17.4%	-0.3%
COCC(=O)Nc1nc(-c2ccc(-c3ccccc3)cc2)cs1	0.794µM*	.	2.24µM*	0.2%	.	?
SMILES	Rab9 promoter act	p53 reactivation	NPC1 prom act	ELG1 genotox	SMN2 splice up	FLuc counter
COc1cc(NC(=O)c2ccccc2)c(OC)cc1Cl	0.3%	-4.6%	1.9%	-0.4%	10.7%	-16.6%
O=C(N/N=C/c1cc(Br)c(Br)o1)c1ccc2c(c1)OCCO2	2.51µM*	10.3%	?	4.6%	.	12µM*
O=C(COc1ccccc1)c1cn(CC(=O)N2CCCC2)c2ccccc12	-1.8%	-3.1%	-0.6%	0.9%	-8.3%	21.3µM*
COc1ccc(-c2nc3ccccc3n2OCC(=O)O)cc1	19.0%	3.1%	8.6%	?	.	3.01µM*
CCOC(=O)c1sc(NC(=O)Nc2ccc(Cl)cc2)nc1C	?	16.4%	3.98µM*	2.1%	?	2.69µM*
Cc1nn(C)c(=O)n1-c1ccc(Oc2ccccc2)cc1	-1.3%	-1.9%	-3.1%	0.4%	7.7%	1.0%
Cc1ccccc1C(=O)Nc1ccc(OCc2cc(=O)n3ccccc3n2)cc1	.	.	.	.	.	-3.6%
CC1(C(=O)OCC(=O)c2c[nH]c3ccccc23)CC1(Cl)Cl (centres undefined)	3.16µM*	?	3.98µM*	?	?	6.75µM*
C#CCOCCOCCOCCNc1nc(N2CCN(C(=O)[C@H](CC(N)=O)n3cc([C@@H](N)C(C)C)nn3)CC2)nc(N2CCN(C(=O)[C@H](CC(N)=O)n3cc([C@@H](N)C(C)C)nn3)CC2)n1	.	-1.0%	.	1.9%	.	.
S=C(NCCc1ccccc1)Nc1cnc2ccccc2c1	?	3.6%	25.4%	?	?	26.9µM*
CCOc1ccc(-c2cc(N3C(=O)Nc4ccccc4N3O)n[nH]2)cc1	-2.7%	-10.0%	-2.3%	-3.0%	4.1%	6.75µM*
Nc1ccc(Oc2cc(N)cc(Oc3ccccc3)c2)cc1	?	8.1%	2µM*	?	.	6.01µM*
Cc1c2cnn(CC(=O)NC(C)C)c(=O)c2c(C)n1Cc1cccc(Cl)c1	.	.	.	.	11.0%	-7.5%
CC(C)(C)c1ccc(NC(=O)c2ccccc2)c([N+](=O)[O-])c1	0.501µM*	?	0.447µM*	-9.6%	7.8%	4.26µM*
Cc1cc(C2=NNC(=NC3CC3)SC2)c(C)n1-c1c(C)n(C)n(-c2ccccc2)c1=O	-12.1%	?	5.5%	-3.1%	-4.4%	-6.3%
O=C(Nc1nc2c(s1)CCCC2=O)c1cnccn1	?	17.7%	?	23.1µM*	20µM*	?
CCCCN(CC)CCCNC(=O)CS(=O)(=O)Cc1nc(-c2ccc(C)cc2)oc1C	.	.	.	.	-4.7%	-1.7%
CSc1nc(-c2ccccc2)nc(N)c1C(C)=O	-4.4%	-0.9%	-1.2%	-2.3%	-0.4%	-14.3%
O=c1c2ccccc2oc2ccc(Oc3ccccc3)cc12	1.78µM*	18.5%	2.82µM*	?	.	4.26µM*
Cc1sc(NC(=O)c2cccs2)nc1-c1ccccc1	?	?	25.1%	1.3%	.	10.7µM*
Cc1csc2c(=O)sc(NC(=O)c3ccc(F)cc3)nc12	-0.8%	4.5%	0.3%	1.8%	.	0.5%
COc1cccc(OC(=O)CSc2nnc(-c3ccccc3OC)o2)c1	.	.	.	.	.	-5.4%
Cc1ccc(OCc2ccc(C(=O)Nc3nccs3)o2)cc1	15.9%	9.5%	25.8%	3.1%	9.8%	16.9µM*

Source: PubChem (National Center for Advancing Translational Sciences (NCATS))
